Design in all cases: species or system human, MV4-11 + K-562 + COLO205 + SK-N-BE2 + OVCAR-8
The subject of assay [1] is ABCD3. The conditions noted are these: read-out: apparent Kd; compound concentrations: 100 nM and 1000 nM (sheet 'Samples'), CATDS: 4.0800331971119997E-3; n = 1.
The subject of assay [2] is MAP3K3. The settings on record: read-out: apparent Kd; compound concentrations: 100 nM and 1000 nM (sheet 'Samples'), CATDS: 4.1000911479265297E-3; n = 1.
Assay [3] relates to DAPK3. The conditions noted are these: read-out: apparent Kd; compound concentrations: 100 nM and 1000 nM (sheet 'Samples'), CATDS: 6.6145961365307402E-3; n = 1.
The test system of assay [4] is PSMC4. The settings on record: read-out: apparent Kd; compound concentrations: 100 nM and 1000 nM (sheet 'Samples'), CATDS: 0.17422831247088; n = 1.
The subject of assay [5] is PGK1. The settings on record: read-out: apparent Kd; compound concentrations: 100 nM and 1000 nM (sheet 'Samples'), CATDS: 0.13034020177251299; n = 1.
In assay [6] the test system is SMG1. The conditions noted are these: read-out: apparent Kd; compound concentrations:100 nM and 1000 nM (sheet 'Samples'); n = 1.
Assay [7] deals with ACVRL1. The conditions noted are these: read-out: apparent Kd; compound concentrations: 100 nM and 1000 nM (sheet 'Samples'), CATDS: 0.20940846784164599; n = 1.
Assay [8] has as its system TTN. The settings on record: read-out: apparent Kd; compound concentrations: 100 nM and 1000 nM (sheet 'Samples'), CATDS: 1.2755516587496201E-2; n = 1.
Assay [9] relates to AGPS. The settings on record: read-out: apparent Kd; compound concentrations: 100 nM and 1000 nM (sheet 'Samples'), CATDS: 9.2169061942303496E-2; n = 1.
In assay [10] the test system is ACLY. The conditions noted are these: read-out: apparent Kd; compound concentrations: 100 nM and 1000 nM (sheet 'Samples'), CATDS: 2.7002269039485799E-2; n = 1.
Assay [11] concerns GARS. The settings on record: read-out: apparent Kd; compound concentrations: 100 nM and 1000 nM (sheet 'Samples'), CATDS: 2.4594129373340799E-2; n = 1.
The test system of assay [12] is PFKP. The settings on record: read-out: apparent Kd; compound concentrations: 100 nM and 1000 nM (sheet 'Samples'), CATDS: 2.5253779658022699E-2; n = 1.
In assay [13] the test system is CLK3. The settings on record: read-out: apparent Kd; compound concentrations: 100 nM and 1000 nM (sheet 'Samples'), CATDS: 3.87460825135853E-2; n = 1.
Assay [14] has as its system SNRNP200. The settings on record: read-out: apparent Kd; compound concentrations: 100 nM and 1000 nM (sheet 'Samples'), CATDS: 1.8625825044313801E-2; n = 1.
Assay [15] has as its system FN3KRP. The settings on record: read-out: apparent Kd; compound concentrations: 100 nM and 1000 nM (sheet 'Samples'), CATDS: 2.5837856545343801E-2; n = 1.
Assay [16] concerns RAB14. The conditions noted are these: read-out: apparent Kd; compound concentrations: 100 nM and 1000 nM (sheet 'Samples'), CATDS: 3.92328124697153E-2; n = 1.
The test system of assay [17] is MAP4K4. The conditions noted are these: read-out: apparent Kd; compound concentrations: 100 nM and 1000 nM (sheet 'Samples'), CATDS: 1.6227318274317299E-2; n = 1.
In assay [18] the test system is PSMC3. The conditions noted are these: read-out: apparent Kd; compound concentrations: 100 nM and 1000 nM (sheet 'Samples'), CATDS: 3.1956932095177297E-2; n = 1.
The subject of assay [19] is SLC25A6;SLC25A4. The settings on record: read-out: apparent Kd; compound concentrations: 100 nM and 1000 nM (sheet 'Samples'), CATDS: 2.6658773348472799E-2; n = 1.
For assay [20], the system named is SMC2. The settings on record: read-out: apparent Kd; compound concentrations: 100 nM and 1000 nM (sheet 'Samples'), CATDS: 2.55109529885677E-2; n = 1.

For the molecule `Cn1ncc2c(N)ncnc21` [SKF-18267], the figures for the potency estimated from few doses in [1] and in assay [2] were 1270 nM and 1260 nM, respectively.

`O=C1N=C(NCCc2ccc(Cl)cc2)S/C1=C\c1ccc2ncccc2c1` [RO4498479-000]: the potency estimated from few doses in assay [3] was 2110 nM.

Regarding `O=C1NC(=O)/C(=C/c2ccc3ncccc3c2)S1` [RO4603632-000], the potency estimated from few doses in assay [4] was 1730 nM.

Take `COc1cccc2c(-c3ccncc3)c(-c3ccc(F)cc3)nn12` [GW468513X]: the potency estimated from few doses in assay [5] is 62.3 nM.

For the molecule `CC(=O)N[C@@H](Cc1ccc(OP(=O)(O)O)cc1)C(=O)N[C@H]1CCC(=O)N2CCC[C@@H](C(=O)NCc3ccc(Cl)cc3)N2C1=O` [RO0325308-000], in assay [6], the potency estimated from few doses is 121 nM.

For `FC(F)(F)c1ccc(-c2ncn(CCCN3CCOCC3)c2-c2ccncc2)cc1` [SB-217780], the potency estimated from few doses in assay [7] was 1630 nM.

Regarding `CCn1c(-c2cccnc2O)nc2cnccc21` [SB-736715], the potency estimated from few doses in assay [8] was 1870 nM.

With `COc1ccc(-c2cc3c(N)ncnc3o2)cc1` [GW642138X], the potency estimated from few doses in assay [9] was 2180 nM.

With `Cl.Cl.NC(CNC(=O)c1cc(Br)c(-c2ccnc3[nH]ccc23)s1)c1ccccc1.NC(CNC(=O)c1cc(Br)c(-c2ccnc3[nH]ccc23)s1)c1ccccc1` (centres unmarked) [GSK1322949A], the figures for the potency estimated from few doses in assay [10], in assay [11] and in assay [12] were 1570 nM, 2030 nM and 1880 nM, respectively.

For `NCC(NC(=O)c1cc(-c2cn[nH]c2)c(-c2ccnc3[nH]ccc23)s1)c1ccccc1.NCC(NC(=O)c1cc(-c2cn[nH]c2)c(-c2ccnc3[nH]ccc23)s1)c1ccccc1.O=C(O)C(F)(F)F.O=C(O)C(F)(F)F` (centres unmarked) [GSK1325775A], the potency estimated from few doses in [13] is 907 nM.

Turning to `COc1cc(Nc2nccc(-c3cnn4ncccc34)n2)cc(OC)c1` [GW801372X], in assay [14], the potency estimated from few doses was 1540 nM.

Turning to `CCN(CC)Cc1ccc(Nc2nccc(-c3cnn4ncccc34)n2)cc1` [GW780056X], the potency estimated from few doses in assay [15] was 618 nM.

In the case of `COc1ccc(Nc2nccc(NCCNC(=O)Nc3cc(C)ccc3C)n2)cc1` [GSK1379899A], in [16], the potency estimated from few doses was 2280 nM.

`NS(=O)(=O)c1ccc(NC=C2C(=O)Nc3ccc4ncsc4c32)cc1` [GW589933X]: in assay [17], the potency estimated from few doses is 2140 nM.

Turning to `Cn1cc(C2=C(c3ccc(OC[C@@H](O)CO)cc3)C(=O)NC2=O)c2ccccc21` [RO3208546-000], the potency estimated from few doses in assay [18] was 2090 nM.

With `CCC(CC)(CC)n1cnc2c(N)ncnc21` [SKF-97620], the potency estimated from few doses in assay [19] is 1430 nM; in [20], 1640 nM.

These data come from PMC11062922 (Nature Chemical Biology, 2023).
